Where “and” joins values, the source holds several entries; their conditions need not be identical. Equal entries are not always repeated. Unmarked numbers belong to inactive results. Results filed as inconclusive are left out. A call without a number means that no potency is given here. Calls of active or inactive are those of the source. Unless noted, calls come from the whole dose curve; as a rule, active = well fitted curve in the direction sought with a large enough effect; inconclusive = small, poorly fitted or top-dose-only effect, or another doubt; inactive = no such curve, though single readings can be large; an effect the other way counts as inactive or inconclusive.
Legend:
[1] = S16 Schwann cell PMP22 intronic element firefly luciferase assay (AID 624032); note: nearly all actives have a fitted effect of over 30% in size; note: potency is the fitted concentration of half-maximal effect
How it was run: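 Rat S16 Schwann cells stably carrying firefly luciferase driven by a PMP22 intronic element, in 10% FBS, treated 24 h at 37 C. ONE-Glo luminescence normalized to PTC124 control and DMSO (0%); curves classed by r2, magnitude and activity.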

[2] = S16 Schwann cell viability assay (CellTiter-Glo assay) (AID 624031);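 note: native untransfected S16 rat Schwann cells; cellular ATP luminescence as a viability measure; nearly all actives have a fitted effect of over 70% in size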
How it was run: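 Parental S16 cells, 24 h compound, 37 °C. ATP-luminescence viability; DMSO = 0% activity, empty wells as reference; curves classified by fit quality and efficacy.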

[3] = S16 Schwann cell PMP22 intronic element beta-lactamase assay (AID 624044; calls by dose curve; note: nearly all actives have a fitted effect of over 15% in size); conditions: S16 rat Schwann cells, PMP22 element beta-lactamase FRET, 24 h; ratio activity, negative = inhibition: at 38.3 µM (top of the series) unless noted
How it was run: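 Rat S16 Schwann cells with beta-Lac driven by a PMP22 intronic element, compound-treated 24 h at 37 °C. LiveBLAzer FRET B/G read: 460 nm normalized to potassium clavulanate vs DMSO; 535 nm FRET as viability; concentration-effect curves classified.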

[4] = qHTS assay for small molecule agonists of the antioxidant response element (ARE) signaling pathway (AID 651741; active = well fitted activation curve with a large enough effect in the signal ratio; the % refers to the signal ratio; note: potency is the fitted concentration of half-maximal effect)
How it was run: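 HepG2 ARE-bla cells plated at 2,000 cells/well and incubated 5 h at 37 C/5% CO2 received 23 nL compound in DMSO. After 16 h at 37 C, LiveBLAzer B/G FRET substrate was applied for 2 h at room temperature and fluorescence read.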

[5] = qHTS assay for small molecule activators of the nuclear factor-kappa B (NF-kB) signaling pathway (AID 651749; active = well fitted activation curve with a large enough effect in the signal ratio; the % refers to the signal ratio); conditions: NF-kB-bla ME-180 cells, beta-lactamase FRET ratio, 16 h; stronger effect = higher value
How it was run: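 Incubation lasted 16 hr at 37C in 5% CO2 after 23 nL compound addition to ME-180 NF-kB-bla cells. Activation appears as beta-lactamase-mediated FRET loss.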

[6] = qHTS assay for small molecule disruptors of the mitochondrial membrane potential - 5 hr assay (AID 651755; calls by dose curve; note: nearly all actives have a fitted effect of over 40% in size)
How it was run: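 HepG2 cells (2,000/well), attached overnight, exposed to compound 5 hr at 37C, then Mito-MPS dye 30 min. Fluorescence read for monomers (490/535 nm) and aggregates (540/590 nm).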

[7] = qHTS assay to identify small molecules that stimulate interleukin-8 (IL-8) secretion (AID 651758; active = well fitted activation curve with a large enough effect in the signal ratio; the % refers to the signal ratio; note: potency is the fitted concentration of half-maximal effect)
How it was run: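 THP-1 cells (2000/well) exposed to compound 16 h at 37 C; secreted IL-8 then detected by HTRF with cryptate- and XL665-labelled anti-IL-8 antibody pair after 1-3 h at room temperature.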

[8] = qHTS assay for environmental chemicals that activate the Aryl hydrocarbon Receptor (AhR) signaling pathway (AID 651777); conditions: 1A2-DRE human hepatoma cells, luciferase, 24 h; activation: stronger effect = higher value; note: nearly all actives have a fitted effect of over 15% in size
How it was run: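 Reporter gene assay: hepatoma cells with DRE/CYP1A2-luciferase, 24 hr compound incubation at 37 C, 5% CO2, luminescence after One-Glo (30 min, RT).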

[9] = target: Peroxisome proliferator-activated receptor alpha (Homo sapiens) (UniProt Q07869); assay: qHTS assay for small molecule agonists of the peroxisome proliferator-activated receptor alpha (PPARalpha) signaling pathway (AID 651778); conditions: PathHunter PPARalpha complementation, chemiluminescence, 6 h; stronger effect = higher value
How it was run: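 Enzyme-fragment complementation assay in which ligand-bound PPARalpha translocates and forms an active enzyme that generates chemiluminescence. Cells were plated overnight, exposed to compound for 6 hr at 37 C, and then given detection reagent for 60 min at room temperature.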

[10] = target: Nuclear receptor ROR-gamma (Homo sapiens) (UniProt P51449); assay: qHTS assay for small molecule antagonists of the retinoid-related orphan receptor gamma (ROR-gamma) signaling pathway (AID 651802);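 note: CHO cells with doxycycline-induced ROR-gamma expression; luciferase reporter luminescence driven by ROR response element; nearly all actives have a fitted effect of over 60% in size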
How it was run: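 Antagonism is scored as a fall in luminescence from a RORE-luciferase reporter in CHO cells expressing ROR under a TET-inducible promoter, measured 16hr after doxycycline induction in the presence of compound.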

[11] = qHTS assay for small molecule disruptors of the mitochondrial membrane potential - 1 hr assay (AID 651754; calls by dose curve; note: nearly all actives have a fitted effect of over 35% in size)
How it was run: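 Steps: seed HepG2 cells and let attach overnight; pin-transfer compound or vehicle; incubate 1 hr at 37C; add Mito-MPS dye for 30 min; read two-channel fluorescence for monomer and aggregate forms.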

[12] = target: Tumor necrosis factor (Homo sapiens) (UniProt P01375); assay: qHTS assay to identify small molecules that stimulate Tumor Necrosis Factor-alpha (TNF-alpha) secretion (AID 651757; active = well fitted curve in the direction sought with a large enough effect in the signal ratio; the % refers to the signal ratio)
How it was run: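 Secreted TNF-alpha from compound-treated THP-1 cells (17 hrs, 37 C) was quantified with a homogeneous time-resolved fluorescence antibody assay.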

Nuclear receptor ROR-gamma (Homo sapiens), sequence (P51449 whole entry, looked up): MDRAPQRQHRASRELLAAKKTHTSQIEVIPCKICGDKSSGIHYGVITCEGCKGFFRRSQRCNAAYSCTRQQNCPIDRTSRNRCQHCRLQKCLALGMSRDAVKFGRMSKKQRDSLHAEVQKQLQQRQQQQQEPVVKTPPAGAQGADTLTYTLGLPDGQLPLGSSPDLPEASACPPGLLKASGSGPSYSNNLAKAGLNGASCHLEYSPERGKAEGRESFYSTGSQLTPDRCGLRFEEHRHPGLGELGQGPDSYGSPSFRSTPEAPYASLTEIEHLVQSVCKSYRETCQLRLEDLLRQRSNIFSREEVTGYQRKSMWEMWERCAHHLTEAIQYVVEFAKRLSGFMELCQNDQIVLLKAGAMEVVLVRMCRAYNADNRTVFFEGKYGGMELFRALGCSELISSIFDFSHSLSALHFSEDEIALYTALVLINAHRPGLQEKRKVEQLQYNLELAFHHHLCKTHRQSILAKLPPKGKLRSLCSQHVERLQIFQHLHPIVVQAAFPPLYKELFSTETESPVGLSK
Peroxisome proliferator-activated receptor alpha (Homo sapiens), sequence (Q07869 whole entry, looked up, the tested form may be a part): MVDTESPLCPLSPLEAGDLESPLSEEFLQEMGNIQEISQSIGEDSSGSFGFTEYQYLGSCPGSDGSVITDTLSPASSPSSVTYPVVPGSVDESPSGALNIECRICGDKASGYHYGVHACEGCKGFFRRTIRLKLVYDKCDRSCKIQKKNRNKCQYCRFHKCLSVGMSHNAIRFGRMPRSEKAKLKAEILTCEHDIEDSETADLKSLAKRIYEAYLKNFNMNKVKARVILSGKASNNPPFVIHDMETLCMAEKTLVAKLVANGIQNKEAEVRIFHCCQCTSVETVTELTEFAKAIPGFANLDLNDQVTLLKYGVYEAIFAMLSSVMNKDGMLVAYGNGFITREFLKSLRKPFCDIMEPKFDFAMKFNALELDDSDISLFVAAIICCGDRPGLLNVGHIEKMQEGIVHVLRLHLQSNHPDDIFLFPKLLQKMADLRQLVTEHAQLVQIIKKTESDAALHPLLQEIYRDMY
Tumor necrosis factor (Homo sapiens), sequence (P01375 whole entry, looked up): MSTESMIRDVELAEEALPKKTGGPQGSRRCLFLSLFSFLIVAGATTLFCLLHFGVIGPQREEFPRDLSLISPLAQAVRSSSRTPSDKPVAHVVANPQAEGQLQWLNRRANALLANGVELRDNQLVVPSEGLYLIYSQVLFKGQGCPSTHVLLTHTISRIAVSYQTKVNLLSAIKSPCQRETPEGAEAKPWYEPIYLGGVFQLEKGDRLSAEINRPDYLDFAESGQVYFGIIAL

With `CC(C)CCC[C@@H](C)[C@H]1CC[C@H]2[C@@H]3CC[C@@H]4C[C@H](O)CC[C@]4(C)[C@H]3CC[C@]12C` the Potency [1] was “inactive”.
For `COc1cc(C)c(/C=C/C(C)=C/C=C/C(C)=C/C(=O)O)c(C)c1C`, the Potency [2] was “inactive”, the Potency [1] was 0.572 µM (active) and the ratio activity, negative = inhibition [3] was -28.2%.
In the case of `CC(=O)N[C@@H]1C(O[C@H]2O[C@H](C(=O)O)C(O)[C@H](O)[C@H]2O)[C@H](O)[C@@H](CO)O[C@H]1O[C@@H]1C(C(=O)O)O[C@@H](O[C@H]2[C@H](O)[C@@H](CO)OC(O)[C@@H]2NC(C)=O)[C@H](O)[C@H]1O` (some centres not stated), the Potency [2] was “inactive” and the ratio activity, negative = inhibition [3] was 1.9%.
In the case of `Oc1cccc(O)c1O`, the Potency [2] was “inactive”, the Potency [1] was “inactive” and the ratio activity, negative = inhibition [3] was -1.18%. The Potency [4] was 5.96 µM (active), the activation [5] was 2.45% and the Potency [6] was “inactive”. The Potency [7] was 75 µM (active), the activation [8] was -0.8% and the max response [9] was 0.0177%. The Potency [10] was “inactive”.
For `CN1C(C(=O)Nc2ccccn2)C(=O)c2sc(Cl)cc2S1(=O)=O` (configuration not stated), the Potency [2] was “inactive” and the ratio activity, negative = inhibition [3] was 6.16%.
In the case of `COc1ccc(/C=C/C(=O)O)cc1`, the Potency [2] was “inactive”, the Potency [1] was “inactive” and the ratio activity, negative = inhibition [3] was 1.76%.
With `CCCCO` the Potency [2] was “inactive”, the Potency [1] was “inactive” and the Potency [4] was “inactive”. For the same compound, the Potency [11] was “inactive”, the Potency [6] was “inactive” and the Potency [12] was “inactive”. For the same compound, the Potency [7] was “inactive”, the activation [8] was -0.013% and -0.728% and the max response [9] was -5.14% and -4.07%.
With `COc1cc2c(cc1OC)[C@@H](Cc1cc(OC)c(OC)c(OC)c1)[N+](C)(CCCOC(=O)CC/C=C/CCC(=O)OCCC[N+]1(C)CCc3cc(OC)c(OC)cc3[C@H]1Cc1cc(OC)c(OC)c(OC)c1)CC2` (some centres not stated) the Potency [1] was “inactive”.
For `O=C(c1cc2ccccc2o1)N1CCN(Cc2ccccc2)CC1`, the Potency [1] was “inactive” and the ratio activity, negative = inhibition [3] was 2.34%.
For `CC1CCC(NC(=O)N(CCCl)N=O)CC1` (configuration not stated), the Potency [2] was “inactive”, the Potency [1] was “inactive” and the ratio activity, negative = inhibition [3] was 2.89%.
With `C(=C\c1ccncc1)/c1ccccc1` the Potency [1] was “inactive” and the ratio activity, negative = inhibition [3] was -6.31%.
For `Oc1ccc(Cl)c2c1CCC2`, the ratio activity, negative = inhibition [3] was -4.38%.
With `NCCN` the Potency [2] was “inactive”, the Potency [1] was “inactive” and the activation [5] was -0.458%. The Potency [11] was “inactive”, the Potency [6] was “inactive” and the Potency [12] was “inactive”. The activation [8] was -1.15%, the max response [9] was -6.55% and the Potency [10] was “inactive”.
In the case of `CO[C@@H]1[C@H](OC(=O)/C=C/C=C/C=C/C=C/C(=O)O)CC[C@]2(CO2)[C@H]1[C@@]1(C)O[C@@H]1CC=C(C)C`, the Potency [4] was 13.7 µM (active), the activation [5] was -0.892% and the activation [8] was 1.85%. It also gave a max response [9] of -0.833%.
In the case of `CC/C=C\C/C=C\C/C=C\C/C=C\C/C=C\CCCC(=O)O`, the Potency [2] was “inactive”, the Potency [1] was “inactive” and the ratio activity, negative = inhibition [3] was 1.33%.
In the case of `CO`, the Potency [2] was “inactive”, the Potency [1] was “inactive” and the ratio activity, negative = inhibition [3] was 1.83%. For the same compound, the activation [5] was -0.694%, the Potency [12] was “inactive” and the activation [8] was -0.288%. For the same compound, the max response [9] was -6.03% and the Potency [10] was “inactive”.
With `Cn1c(=O)c2c(ncn2CCOC(=O)C(C)(C)Oc2ccc(Cl)cc2)n(C)c1=O` the Potency [2] was “inactive”, the Potency [1] was 32.2 µM (active) and the ratio activity, negative = inhibition [3] was -5.21%.
With `ClC(Cl)Cl` the Potency [2] was “inactive”, the Potency [1] was “inactive” and the Potency [4] was “inactive”. For the same compound, the activation [5] was -1.06%, the Potency [11] was “inactive” and the Potency [6] was “inactive”. The Potency [12] was “inactive”, the activation [8] was -0.58% and the max response [9] was 0.366%.
For `CCCCCCCCCCCC(=O)N(CCO)CCO`, the Potency [1] was “inactive” and the ratio activity, negative = inhibition [3] was 0%.

Reference: PubChem BioAssay (NCATS)
